Vif-A3F inh: inhibitors of Vif-A3F interaction. HeLa A3F-eYFP + Vif (tagged APOBEC3F with the HIV-1 protein that degrades it), YFP fluorescence increase. Potency, µM (doses to about 46.1 µM), for the others: at the highest dose activity, negative = active. 390,000 tested, 0.2% active. AID 602313; also: potency is read from the fitted curve at half-maximal effect; % of control where 0% means no effect; nearly all actives have a fitted effect of over 65% in size
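Fluorescence increase (Ex 488/Em 500-530) after overnight compound treatment at 37 deg C flags inhibition of Vif-driven A3F-eYFP loss in stable HeLa A3F-eYFP/Vif cells seeded overnight beforehand.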
Vif-APOBEC3G blk: blocks the Vif interaction with human APOBEC3G; HeLa A3G-eYFP + Vif (tagged APOBEC3G with the HIV-1 protein that degrades it), YFP fluorescence, overnight; AID 602310; 410,000 tested, 0.076% active; Potency, µM (series often up to 46.1 µM), without a hit: at the top dose activity, negative = active, most hits filed as inhibitors; also: potency is read from the fitted curve at half-maximal effect; % is scaled to controls: 0 for no effect and ±100 for the full control effect; nearly all actives have a fitted effect of over 60% in size
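HeLa cells stably expressing Vif and C-terminally eYFP-tagged A3G, seeded overnight at 37 deg C, then exposed to compound by pintool overnight at 37 deg C. Rise in yellow fluorescence (Ex 488/Em 500-530, Acumen) marks blocked Vif-driven A3G degradation.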
TRPML1 agonist: activates the human TRPML1 channel; 410,000 tested, 0.12% active; TRPML1-expressing cells, Ca2+ dye fluorescence, FDSS; Q9GZU1; AID 624414; activation, % (concentration not given with the values); in the data active = activation above about 50%; inconclusive = mostly about 30% to 49%; also: 0% is about no effect
Target sequence (Q9GZU1 whole entry, looked up): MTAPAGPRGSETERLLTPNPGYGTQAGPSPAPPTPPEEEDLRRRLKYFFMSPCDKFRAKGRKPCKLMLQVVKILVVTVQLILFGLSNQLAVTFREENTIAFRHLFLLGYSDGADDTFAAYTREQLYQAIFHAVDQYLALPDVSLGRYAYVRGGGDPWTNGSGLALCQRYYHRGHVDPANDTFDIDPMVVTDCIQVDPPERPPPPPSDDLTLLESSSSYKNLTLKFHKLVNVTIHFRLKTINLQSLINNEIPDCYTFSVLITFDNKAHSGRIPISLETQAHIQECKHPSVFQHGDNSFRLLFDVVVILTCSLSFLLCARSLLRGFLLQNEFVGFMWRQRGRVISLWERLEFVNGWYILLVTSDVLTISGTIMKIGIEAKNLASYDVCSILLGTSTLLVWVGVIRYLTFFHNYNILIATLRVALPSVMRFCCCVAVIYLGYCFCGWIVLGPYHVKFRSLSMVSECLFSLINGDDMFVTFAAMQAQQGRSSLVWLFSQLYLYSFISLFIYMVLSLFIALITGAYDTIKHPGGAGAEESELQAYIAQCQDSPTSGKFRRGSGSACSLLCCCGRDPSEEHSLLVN
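TRPML1-DL cells, Tet-induced overnight (~16 h, 37 degrees C), loaded 45-90 min at room temperature with Ca8 no-wash calcium dye plus quencher. FDSS fluorescence: 10 s baseline, compound pin-transfer, 110 s agonist read, then EC80 54-4 (4uM final) and 110 s antagonist read.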
ALOX12 inh: inhibitors of human 12S-lipoxygenase ALOX12; P18054; purified 12hLO, xylenol orange hydroperoxide absorbance; Potency, µM (top dose mostly 108 µM), inactives show at the top dose activity change, negative = inhibition, hits mostly inhibitors; 580,000 tested, 1.1% active; also: potency is read from the fitted curve at half-maximal effect; % is scaled to controls: 0 for no effect and ±100 for the full control effect
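Purified human 12hLO (150 nM final) in 25 mM Hepes, 0.01% Triton X-100, pH 7.0 was preincubated 15 min at room temperature with compound. Then 40 uM arachidonic acid was added, 30 min. Hydroperoxide was read by Fe-XO absorbance ratio 573/405 nm.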
TRPML1 inh: human mucolipin-1 channel inhibition. Q9GZU1. TRPML1-inducible cells, Ca2+ dye fluorescence, FDSS; active compounds read low; inhibition of EC80 agonist-evoked calcium signal. activity change, negative = inhibition, % (concentration not given with the values). 390,000 tested, 0.02% active. AID 624415; in the data active = activity change below about -50%; inconclusive = between about -30% and that limit;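 also: stimulus is agonist 54-4 at its EC80 concentration; % is scaled to controls: 0 for no effect and ±100 for the full control effect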
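Tet-induced TRPML1-DL cells loaded with Ca8 no-wash calcium dye were read kinetically on FDSS. Compound addition was followed by EC80 agonist 54-4 (4 uM final); inhibition was read over 110 s.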
Glioma ERSR ind: inducers of ER stress response in human glioma cells; U87-MG GRP78 promoter luciferase reporter, 16 h; 420,000 tested, 0.02% active; Potency, µM, without a hit: top-dose activation, actives largely listed as activators; also: potency is read from the fitted curve at half-maximal effect; series mostly up to about 76 µM; % of control where 0% means no effect; nearly all actives have a fitted effect of over 35% in size
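ERSR induction read as luciferase luminescence (Bright-Glo, 10 min at room temperature) in stably transfected human U87-MG glioma cells exposed to compounds for 16 h, using GRP78 as sensor.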
* marks the source's active call; other numbers are inactive results; i = inactive; ? = inconclusive; · = no result shown; ! = a repeat was not active; [ ] = dose if it differs, or a comment. Shown are actives, neighbours in structure and some others; about 1.3% of the full set was active somewhere. Unless noted, calls follow the shape of the dose curve; as a rule, active = well fitted curve in the direction sought with a large enough effect; inconclusive = small, poorly fitted or top-dose-only effect, or another doubt; inactive = no such curve, though single readings can be large; an effect the other way counts as inactive or inconclusive.

SMILES	Vif-A3F inh	Vif-APOBEC3G blk	TRPML1 agonist	ALOX12 inh	TRPML1 inh	Glioma ERSR ind
N#Cc1ccccc1Cn1c(CN2CCCCC2)nc2scc(-c3cccs3)c2c1=O	·	·	·	-7%	·	·
C/C(CC(=O)Nc1ccc(Cl)c(Cl)c1)=N\NC(N)=S	5%	-4%	0	1µM*	7	-5%
O=C(O)c1cc(-c2cccc3ccccc23)nc2ccccc12	2%	-14%	1	-12%	4	-4%
CC(C)CSC1=NSC2=NC(=O)/C(=C\c3ccccc3)C(=N)N12	?	-3%	0	-20%	15	-4%
Cc1ccc(Nc2nc(-c3cccc(N4C(=O)c5ccccc5C4=O)c3)cs2)cc1	·	·	·	18µM*	·	·
Cc1cccc(C(=O)NC(=S)NNC(=O)COc2c(C)cccc2C)c1	-13%	-4%	26	25µM*	-7	2%
Cc1nc(NCc2ccco2)[nH]c(=O)c1CCC(C)C	-6%	-2%	1	-13%	12	1%
[N-]=C=C1C(=O)NC(=O)C([n+]2ccc(-c3ccncc3)cc2)C1c1ccccc1C(F)(F)F (stereo not drawn)	4%	-4%	0	?	39	-1%
NC(N)=N/N=C/CCC1CCCCC1	·	·	·	-4%	·	·
COc1ccc(C(NC(=O)/C=C/c2ccco2)c2ccc(OC)cc2)cc1	-1%	1%	2	45µM*	-1	10%
CCCCCN(CCC(=O)NCCC(C)C)C(=O)c1cc(C)oc1C	·	·	·	-10%	·	·
COc1ccc(/C=C(/F)c2nc3ccccc3s2)cc1	·	·	·	-11%	·	·
O=C1c2ccccc2C(=O)c2c(O)ccc(O)c21	·	·	·	-7%	·	·
CCOC(=O)c1ccc(NC(=O)c2c(NCc3cccc(OC)c3OC)sc3c2CCC3)cc1	-5%	-10%	-1	-20%	-19	4%
Cc1ccc(N=C2NN=C(c3cc(C)n(CC4CCCO4)c3C)CS2)cc1C (stereo not drawn)	·	·	·	35µM*	·	·
COc1ccc(CN(CC(=O)NC2CCCC2)C(=O)CCC(=O)Nc2nc(C)cs2)cc1	-4%	2%	0	8%	-12	-3%
Cc1ccc(Sc2c(C)nn(-c3ccccc3)c2OC(=O)CC(C)C)cc1	·	·	1	?	-3	·
NC(=O)COc1c(Cl)cc(Cl)cc1Br	·	·	·	10%	·	·
CN(Cc1ccccc1)C(=O)C1CCN(Cc2cccc3ccccc23)CC1	·	·	·	1.3µM*	·	·
Cc1ccc(COC(=O)c2ccc(Cl)c(S(=O)(=O)N3CCCCC3)c2)cc1	·	·	·	-5%	·	·
Nc1ccccc1/C=C/c1ccnc2ccccc12	·	13µM*	5	·	·	0%
O=C(OCc1cc(=O)oc2cc(O)ccc12)c1n[nH]c2ccccc12	·	·	·	25µM*	·	·
O=c1[nH]c(C2CCN(Cc3cccc(-c4cccs4)c3)CC2)nc2ccc(F)cc12	·	·	·	20%	·	·
CCc1nnc(NS(=O)(=O)c2ccc(NC(=S)NC(=O)c3ccccc3)cc2)s1	4%	-1%	2	7.9µM*	31	-2%
O=C(CSc1nnc(-c2ccco2)c(-c2ccco2)n1)c1ccccc1	?	0%	1	28µM*	-8	1%
SMILES	Vif-A3F inh	Vif-APOBEC3G blk	TRPML1 agonist	ALOX12 inh	TRPML1 inh	Glioma ERSR ind
CC(NC(=O)c1ccc(S(N)(=O)=O)o1)c1ccc(OC(F)F)cc1 (stereo not drawn)	·	·	·	-19%	·	·
O=Cc1cn[nH]c1-c1cc2ccccc2o1	·	·	·	22%	·	·
CCCCOC(=O)CCCCCCCCC(=O)OCCCC	·	·	·	5%[22.9 µM]	·	·
O=C(N/N=C/c1ccc(Br)s1)c1cccc(Cl)c1	·	·	·	10%	·	·
CC(=NNC(=S)N(Cc1ccccn1)Cc1ccccn1)c1cnccn1	-11%	?	1	?	-11	3%
CCOC(=O)C1=C(CN(CCOC)Cc2ccco2)NC(=O)NC1c1ccc(C)cc1 (stereo not drawn)	·	·	·	-18%	·	·
Cc1ccc(NC(=O)Cn2c(O)c(N=NC(=O)c3ccncc3)c3ccccc32)cc1	4µM*	0%	0	·	28	-5%
Cc1ccc(NC(=O)CN(C)c2nc(CN3CCOCC3)nc3sc(C)c(C)c23)cc1	·	·	·	20%	·	·
Cc1cccc(C(=O)Sc2ccc(Cl)cc2)c1	·	·	·	35%	·	·
Cc1ccccc1NC(=O)CSC1=C(C#N)C(c2ccccc2C)C2=C(CCCC2=O)N1 (stereo not drawn)	·	·	·	6%	·	·
CC(Nc1ncccc1[N+](=O)[O-])c1ccc(Cl)cc1Cl (stereo not drawn)	·	·	·	-9%	·	·
COc1cc(/C=C2\C(=N)N3N=C(S(C)(=O)=O)SC3=NC2=O)ccc1OC(=O)c1ccco1	7.1µM*	-1%	1	?	19	-2%
CCC(=O)Nc1cccc(-c2nc3cc(Cl)cc(Cl)c3o2)c1	·	·	·	11%	·	·
O=C(Oc1ccc2c(c1)OCO2)c1cccs1	9%	5%	-1	27%	-50*	-1%
CC(=O)Nc1nc(CC(C)C)cc(-c2ccccc2)c1C#N	-15%	-1%	3	0%	18	-4%
CC(C)c1ccc(S(=O)(=O)N2CCN(CCS(=O)(=O)CCC(N)=O)CC2)cc1	·	·	·	15%	·	·
CCCCOc1cccc(C(=O)NC(=S)Nc2ccc(Cl)c(C(=O)O)c2)c1	2%	4%	3	5.6µM*	1	0%
Cc1ccc(S(=O)(=O)N2CCc3cc4c(cc3C2C)OCCCO4)cc1 (stereo not drawn)	-7%	-1%	4	6%	28	4%
O=C(NC(=S)Nc1ccccc1N1CCOCC1)c1ccc(Br)cc1	-5%	-1%	0	35µM*	-3	1%
S=C(NN=C(c1ccccc1)c1ccccn1)N(Cc1ccccn1)Cc1ccccn1	3%	-12%	4	45µM*	17	-9%
O=C(Nc1ccc(Cl)cc1)Nc1ccon1	1%	20µM*	1	-17%	29	0%
O=C(CSc1nnc(-c2cccnc2)n1C1CCCCC1)NC1CCCCC1	-3%	1%	2	-17%	-25	-3%
O=C(NCc1ccccc1)c1ccc(C(=O)N(C2CCCCC2)C2CCCCC2)cc1	0%	2%	119*	-21%	?	-6%
Cc1c(C)n(CCCN2CCOCC2)c2ncn3nc(CSc4nc5ccccc5o4)nc3c12	·	·	·	-1%	·	·
CCOC(=O)CC(=O)CSc1nc2c(sc(=S)n2-c2ccccc2)c(=O)[nH]1	0%	5%	3	-28%	49	4%
CN(C)c1ccc(C(=O)Nc2ccccc2-c2ccccc2)cc1	·	·	·	-4%	·	·
CCOC(=O)N1CCN(Cc2ccc(O)c3ncccc23)CC1	10%	-11%	0	25µM*	-2	-2%

Bioassay records deposited in PubChem BioAssay by National Center for Advancing Translational Sciences (NCATS).
